The structures appear in SMILES notation. The panel holds about 83,000 compounds, 20% with a hit somewhere; the sample as a whole holds those more often.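 For each line, cells grew in 96-well plates with the test compound present at a single concentration for 48 hours.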 Values without a mark were called inactive. Calls of active or inactive are those of the source. The calls were made as follows: active = growth percent below 10; inactive = the rest.

Drawing on PubChem BioAssay (NCI), this text covers growth for 6 compounds.

Among the test systems are NCI-H23 lung; NCI-H226 lung; NCI-H322M lung; HOP-62 NSCLC; NCI-H460 lung; HOP-92 NSCLC; NCI-H522 lung; A549/ATCC NSCLC; 786-0 renal; COLO 205 colon; DU-145 prostate; K-562 leukemia; MALME-3M melanoma; MDA-MB-231 breast; RXF 393 renal; SF-268 CNS; SF-295 CNS; SF-539 CNS; UACC-257 melanoma; M14 melanoma.
What all share (test): NCI-60 one-dose screen, 48 h (100 = growth as untreated, 0 = no growth, -100 = all killed)
Common to all, as to conditions: 10 µM unless noted

With `O=CNc1cc(Cl)cc(Cl)c1`, the growth was 102% with NCI-H23 lung; 102% in the experiment on NCI-H226 lung; 104% with NCI-H322M lung; 102% in the experiment on HOP-62 NSCLC; 104% with NCI-H460 lung; 106% in the experiment on HOP-92 NSCLC. Besides, the growth in the experiment on NCI-H522 lung was 95.4%; with A549/ATCC NSCLC, 102%; in the experiment on 786-0 renal, 104%; in the experiment with COLO 205 colon it was 107%; in the experiment on DU-145 prostate, 109%; in the experiment on K-562 leukemia, 97.5%. Moreover, the growth in the experiment on MALME-3M melanoma is 103%; in the experiment with MDA-MB-231 breast, 85.6%; with RXF 393 renal, 113%; in the experiment with SF-268 CNS, 106%; in the experiment on SF-295 CNS, 102%; with SF-539 CNS, 100%. Further, the results for the growth with UACC-257 melanoma and with M14 melanoma were 97.4% and 103%, respectively.
`O=C(OC(OC(=O)c1cc(Cl)cc(Cl)c1)c1cccc2ccccc12)c1ccccc1` (stereo not given): the growth in the experiment on NCI-H23 lung is 93.6%; in the experiment on NCI-H226 lung it was 98.7%; with NCI-H322M lung, 101%; in the experiment with HOP-62 NSCLC, 99.5%; in the experiment on NCI-H460 lung, 107%; with HOP-92 NSCLC, 101%. Further, the growth in the experiment with NCI-H522 lung was 80.4%; in the experiment with A549/ATCC NSCLC, 92.6%; with 786-0 renal it was 101%; in the experiment with COLO 205 colon it was 112%; in the experiment with DU-145 prostate, 103%; in the experiment on K-562 leukemia, 92.1%. Moreover, the growth in the experiment on MALME-3M melanoma was 91%; in the experiment with MDA-MB-231 breast it was 95.5%; with RXF 393 renal, 110%; in the experiment with SF-268 CNS, 94.8%; in the experiment with SF-295 CNS, 107%; with SF-539 CNS it was 103%. The growth with UACC-257 melanoma is 96.1%; in the experiment on M14 melanoma, 101%.
On to `Clc1ccc2c(c1)c(-c1ccccc1)nc1nncn12`, for which the growth with NCI-H23 lung is 98.6%; in the experiment on NCI-H226 lung, 114%; in the experiment with NCI-H322M lung, 114%; in the experiment on HOP-62 NSCLC it was 105%; in the experiment with NCI-H460 lung, 117%; in the experiment on HOP-92 NSCLC, 119%. For the same compound, the growth in the experiment with NCI-H522 lung was 93.1%; in the experiment with A549/ATCC NSCLC, 106%; in the experiment with 786-0 renal, 94.2%; in the experiment with COLO 205 colon it was 115%; with DU-145 prostate, 112%; in the experiment on K-562 leukemia, 119%. Further, the growth is 113% in the experiment with MALME-3M melanoma; 119% in the experiment on MDA-MB-231 breast; 135% in the experiment with RXF 393 renal; 95.6% with SF-268 CNS; 101% in the experiment with SF-295 CNS; 95.1% in the experiment on SF-539 CNS. For the same compound, the growth with UACC-257 melanoma was 115%; in the experiment with M14 melanoma, 110%.
Regarding `O=C(N=Nc1c(O)[nH]c2ccc(F)cc12)c1cc2ccccc2[nH]1`, the growth was 97.4% with NCI-H23 lung; 94.6% in the experiment with NCI-H226 lung; 94.4% with NCI-H322M lung; 94.5% with HOP-62 NSCLC; 100% in the experiment on NCI-H460 lung; 96.4% with HOP-92 NSCLC. For the same compound, the growth with NCI-H522 lung was 77.8%; with A549/ATCC NSCLC, 91.3%; in the experiment with 786-0 renal, 97.3%; in the experiment with COLO 205 colon, 117%; with DU-145 prostate it was 95.9%; in the experiment with K-562 leukemia, 91.7%. In addition, the growth in the experiment with MALME-3M melanoma is 99.8%; in the experiment with MDA-MB-231 breast, 95.1%; in the experiment with RXF 393 renal, 104%; with SF-268 CNS, 88.3%; with SF-295 CNS, 100%; in the experiment with SF-539 CNS, 99.8%. Also, the growth with UACC-257 melanoma was 106%; in the experiment with M14 melanoma, 94.9%.
As to `Fc1cc(C2=NNC(c3ccc[nH]3)C2)ccc1-n1ccc(C(F)(F)F)n1` (stereo not given), the growth in the experiment with NCI-H23 lung is 89.2%; in the experiment on NCI-H226 lung, 83.9%; in the experiment with NCI-H322M lung, 86.3%; in the experiment with HOP-62 NSCLC, 80.3%; in the experiment on NCI-H460 lung, 64.8%; in the experiment with HOP-92 NSCLC, 102%. Besides, the growth is 73.6% in the experiment with NCI-H522 lung; 68.4% in the experiment with A549/ATCC NSCLC; 85.8% in the experiment with 786-0 renal; 109% with COLO 205 colon; 82.8% in the experiment on DU-145 prostate; 62.2% in the experiment on K-562 leukemia. Further, the growth in the experiment with MALME-3M melanoma was 93.7%; in the experiment with MDA-MB-231 breast it was 62.7%; in the experiment with RXF 393 renal, 105%; with SF-268 CNS, 67.3%; with SF-295 CNS, 71.3%; in the experiment with SF-539 CNS, 88.1%. For the same compound, the growth in the experiment with UACC-257 melanoma is 98.5%; with M14 melanoma, 96.4%.
Take `c1ccc(-c2nn(-c3ccccc3)[n+](-c3cccc4ccccc34)n2)cc1`: the growth was 1.91% (active) with NCI-H23 lung; 26.9% in the experiment on NCI-H226 lung; 42.2% in the experiment with NCI-H322M lung; 41.7% in the experiment with HOP-62 NSCLC; 1.82% (active) in the experiment on NCI-H460 lung; -13.2% (active) in the experiment with HOP-92 NSCLC. The growth in the experiment with NCI-H522 lung was -8.34% (active); with A549/ATCC NSCLC it was 23.4%; with 786-0 renal, 42.5%; in the experiment with COLO 205 colon, 3.41% (active); with DU-145 prostate it was 29.1%; in the experiment on K-562 leukemia it was 8.3% (active). Also, the growth was -38.7% (active) in the experiment on MALME-3M melanoma; 31.5% with MDA-MB-231 breast; 30.8% in the experiment with RXF 393 renal; 26.4% in the experiment with SF-268 CNS; 16.8% in the experiment with SF-295 CNS; 25.6% in the experiment on SF-539 CNS. Besides, the growth with UACC-257 melanoma was 17.5%; in the experiment on M14 melanoma, 27.6%.
